DUSP3 inh = VHR1 phosphatase inhibitors, primary screen, biochemical, absorbance, uHTS | Dual specificity protein phosphatase 3 (Homo sapiens), P51452 | recombinant VHR phosphatase, pNPP absorbance | inhibition, % at 13.3 µM | actives 0.52% (n = 290,000) | AID 1654, 2009; in the data active = inhibition above about 50%
CCHF vOTU inh = CCHFV vOTU protease inhibitors, primary screen, biochemical, Pep-AMC substrate, fluorescence; Crimean-Congo hemorrhagic fever virus L polyprotein viral ovarian tumor (vOTU) protease …; inhibition, % at 11.5 µM; actives 0.55% (n = 370,000); AID 651958, 2012; in the data active = inhibition above about 30%; note: 0% = vehicle wells with enzyme and 100% = no enzyme wells
BH1578 lux ind = inducers of Vibrio cholerae quorum light production without autoinducers, primary screen, BH1578 luxS cqsA deficient, single point; V. cholerae BH1578 lux reporter, luminescence, 6 h; activation, % at 18.7 µM; actives 0.16% (n = 350,000); AID 588436, 2011; in the data active = activation mostly above about 9.7%, no sharp cut-off
PriA SSB inh = inhibitors of Klebsiella pneumoniae PriA binding to SSB C-terminal tail, primary screen, biochemical, AlphaScreen; PriA–SSB C-terminal tail interaction (Klebsiella pneumoniae); AlphaScreen SSBct-PriA binding, biotinylated peptide; inhibition, % at 33 µM; actives 0.6% (n = 430,000); in the data active = inhibition mostly above about 37%, no sharp cut-off; inactive = mostly below about 20%;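 note: plate controls were negative control peptide for no effect and reference peptide for full effect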
TcdB GH inh = TcdB glycohydrolase inhibitors, primary screen, biochemical, single point, plate reader | Toxin B (Clostridioides difficile), P18177 | TcdB glycohydrolase enzymatic assay | inhibition, % at 9.99 µM | actives 0.24% (n = 350,000); in the data active = inhibition above about 10%
SARS 3CLpro inh = SARS-CoV 3CLpro protease inhibitors, primary screen, biochemical, quenched FRET; actives 0.14% (n = 290,000); inhibition, % at 6 µM; AID 1706, 2009; Replicase polyprotein 1ab (Severe acute respiratory syndrome coronavirus), P0C6X7; recombinant SARS-CoV 3CLpro, quenched FRET peptide cleavage; in the data active = inhibition above about 12%
The depositor's hits bear a star; i = inactive; nt = not tested or not shown; ! = not confirmed by another sample. Rows were chosen to be rich in hits. Some 1.3% of all compounds tested hit in one or more screens of this group.

SMILES | DUSP3 inh | CCHF vOTU inh | BH1578 lux ind | PriA SSB inh | TcdB GH inh | SARS 3CLpro inh
CC(NC(=O)CNC(=O)c1cccc(Cl)c1)c1ccccc1 (stereo not drawn) | -9.5 | 4.3 | 0.0 | 66.3* | 0.4 | 1.9
COc1ccccc1/C=C/c1ccc2cccc(O)c2n1 | 52.6* | 10.6 | -0.5 | 3.9 | 0.2 | -1.7
COc1ccccc1-c1nc(C#N)c(N2CCN(c3ccccc3)CC2)o1 | 8.3 | -4.3 | 0.1 | 50.5* | nt | 0.4
CN(C)CCCOc1ccc(Cl)cc1Br | 9.6 | -12.3 | -2.4 | 50.6* | nt | 1.2
O=[N+]([O-])c1ccc(Nc2c([N+](=O)[O-])ccc3c2=NC2(CCCCC2)N=3)cc1 | nt | nt | nt | 90.0* | nt | nt
Cc1ccnc(Nc2ccc(NCCNC(=O)Nc3cccc(C(F)(F)F)c3)nn2)c1 | nt | nt | nt | 32.0* | nt | nt
CCc1cccc(C)c1NC(=O)C1=NCCN1 | nt | nt | nt | -12.0 | nt | nt
O=C(NCCC(O)C1CC1)NCc1ccc(Cl)cc1 (stereo not drawn) | nt | nt | nt | -14.0 | nt | nt
CCOC(=O)CC(NC(=O)c1cc2cccc(OC)c2oc1=O)c1ccccc1Cl (stereo not drawn) | nt | nt | nt | 7.0 | nt | nt
COCc1nnc(NC(=O)c2ccccc2Oc2ccccc2)s1 | 21.6 | 1.1 | i | -18.9 | 3.0 | -1.1
CC(C)C(=O)Nc1c(C(=O)N2CCN(c3ncccn3)CC2)oc2ccccc12 | 52.7* | -9.3 | -0.2 | -6.4 | 1.5 | -2.6
COC(=O)c1c(NC(=O)CCCC(=O)O)sc2c1CCC2 | -16.4 | -5.7 | i | 73.1* | 0.7 | -1.2
O=C(CCCn1nc(-c2ccco2)ccc1=O)N(Cc1ccccc1)c1ccccc1 | nt | nt | nt | 1.0 | nt | nt
O=C(O)CC1(CC(=O)Nc2ccccc2C(=O)c2ccccc2)CCCC1 | -24.1 | 14.0 | i | -7.3 | 1.3 | 2.3
COc1ccccc1NC(=O)C(=O)NCc1cccnc1 | nt | nt | nt | -12.0 | nt | nt
Cc1cc2cc(CNC(=O)Nc3cccc(Cl)c3)ccc2n1C | 10.8 | 3.4 | -0.2 | 59.8*! | 1.5 | -3.4
O=C(O)C[C@@H]1C(=O)O[C@@H]2C(COC(=O)c3cc(O)c(O)c(O)c3)O[C@@H](OC(=O)c3cc(O)c(O)c(O)c3)[C@@H](OC(=O)c3cc(O)c(O)c4c3[C@H]1[C@H](O)C(=O)O4)[C@H]2OC(=O)c1cc(O)c(O)c(O)c1 (stereo partly drawn) | 113.8* | nt | nt | nt | nt | nt
O=c1ccc2cc(O)c(O)cc2o1 | 0.9 | -163.3 | -2.8 | -5.9 | 13.2* | -2.1
Cc1ccc2oc(C(=O)NCCn3ccc4ccccc43)cc2n1 | nt | nt | nt | 13.0 | nt | nt
c1ccc(CSc2n[nH]c(-c3ccccn3)n2)cc1 | nt | nt | nt | 59.5* | nt | nt
O=C(NCc1ccccc1)c1ccc(CS(=O)(=O)Cc2ccc(F)cc2)o1 | 59.8* | 10.7 | -0.3 | -8.2 | 0.7 | -2.8
Cc1cc(-c2nnc(NC(=O)c3cc(C)on3)o2)n(C)n1 | nt | nt | nt | -5.0 | nt | nt
Cc1c(C(=O)NCCn2nc(C(F)(F)F)n(C)c2=O)cnn1-c1ccccc1 | nt | nt | nt | -3.0 | nt | nt
c1ccc(-c2n[nH]c(-c3ccccn3)n2)cc1 | 2.0 | 9.7 | -5.6 | 42.4* | nt | -7.0
c1ccc(-c2n[nH]c(-c3ccccn3)n2)nc1 | -9.5 | -5.3 | 3.3 | 92.9* | 0.5 | 0.3
SMILES | DUSP3 inh | CCHF vOTU inh | BH1578 lux ind | PriA SSB inh | TcdB GH inh | SARS 3CLpro inh
COc1ccc(OC)c(Nc2nc(-c3sc(C)nc3C)cs2)c1 | 14.7 | 3.7 | 0.3 | 46.8* | nt | 1.5
O=C(CN1C(=O)COc2ccccc21)N1CCCC1 | 55.5* | -6.0 | 0.9 | -8.0 | -0.6 | -0.1
O=C(Nc1nc(-c2ccccn2)cs1)c1ccc(Cl)c(S(=O)(=O)N2CCCCCC2)c1 | nt | nt | nt | 51.6 | nt | nt
Cc1nnc(NC(=O)CSc2ncc(-c3ccccc3)[nH]2)s1 | -3.9 | -5.8 | -0.5 | 2.8 | -1.3 | -5.0
O=C(c1ccc(-c2ccc(F)cc2)cc1)N1CCC(N2CCc3sccc3C2)CC1 | nt | nt | nt | -25.0 | nt | nt
CC1CCCN(C(=S)Nc2ccc(F)cc2)C1 (stereo not drawn) | -12.3 | -13.8 | 0.3 | -9.5 | 12.1* | 1.3
Cc1c(CNC(=O)Cn2cncn2)sc2nc(-c3ccc(F)cc3)cn12 | nt | nt | nt | -10.0 | nt | nt
NC(=O)c1c(NC(=O)CCCSc2ccc(Cl)cc2)sc2c1CCC2 | nt | nt | nt | 14.0 | nt | nt
C1CN2CN3CCN(CN1C3)C2 | nt | nt | nt | 80.0* | nt | nt
Cc1nnc(SCc2nc3sc4c(c3c(=O)[nH]2)CCCC4)n(N)c1=O | 35.5 | -10.8 | nt | -0.6 | 0.0 | 3.4
c1ccc(OC2CC3CCC(C2)N3)nc1 (stereo not drawn) | nt | nt | nt | 96.0* | nt | nt
CCc1cc(/C(Cc2ccccn2)=N\O)c(O)cc1O | 27.3 | 3.7 | i | nt | 15.5* | 2.2
O=C(CSc1cccc2cccnc12)Nc1ccccc1 | nt | nt | nt | 44.1 | nt | nt
COc1ccc(Cl)c2sc(N3CCN(S(=O)(=O)c4ccc(Cl)s4)CC3)nc12 | nt | nt | nt | -5.0 | nt | nt
CNC(=S)N(CCc1c(C)[nH]c2ccc(OC)cc12)Cc1ccco1 | 56.9* | 1.9 | -0.6 | 2.6 | 0.6 | 0.7
COc1cc(CC2C(=O)N(C)C(=O)N(C)C2=O)ccc1OCc1ccccc1 | 29.5 | -11.8 | i | 0.1 | 1.1 | 2.1
COC(=O)C[C@H]1CC[C@@H]2[C@@H](COc3ccc(NC(=O)c4cccc(OC)c4)cc3C(=O)N2C)O1 | nt | nt | nt | nt | 10.8* | nt
CC[n+]1ccccc1/C=C/c1ccc(N(C)C)cc1 | -11.7 | 26.8 | i | -5.7 | 0.4 | 4.9
CC(C)n1nnnc1SCC(=O)Nc1ccc2c(c1)OCCO2 | -7.7 | 8.3 | nt | nt | 0.7 | 4.6
C[C@H](NC(=O)c1ccco1)C(=O)Nc1nc(-c2ccccn2)cs1 | nt | 2.8 | nt | 53.1* | -10.2 | nt
O=[N+]([O-])c1ccccc1N=Nc1ccc(O)cc1 | nt | 8.5 | -0.3 | 42.9* | 1.4 | nt
CCCc1nnsc1C(=O)NCCn1ccnc1-c1ncccn1 | nt | nt | nt | 72.0* | nt | nt
O=c1c2ccccc2nc(/C=C/c2ccc(O)cc2)n1-c1ccccc1O | 21.0 | -10.7 | -0.4 | -5.6 | 12.1* | 2.2
CCSCCC(NC1=CC(=O)CC(C)(C)C1)C(=O)O (stereo not drawn) | 16.8 | -5.5 | 16.7* | -4.5 | nt | 2.9
COc1ccc(NC(=S)Nc2ncccc2C)cc1OC | -7.4 | 5.3 | -0.2 | -3.3 | 1.7 | 1.3
Cc1cc(N2CCN(c3ccc(C(F)(F)F)cc3[N+](=O)[O-])CC2)c2ccccc2n1 | 20.7 | -0.1 | i | 45.9* | 2.2 | 4.7
CCOc1ccc(C(=O)CSc2nccn(-c3cccc(F)c3)c2=O)cc1 | nt | nt | nt | -10.0 | nt | nt
NC(=O)c1c(NC(=O)c2ccccc2Br)sc2c1CCCCC2 | nt | nt | nt | 5.0 | nt | nt

High-throughput results (PubChem BioAssay)
